# In the library only some 19% were active in any assay of this set; here they are far more common.
# HT1080 IDH1KD tx = HT-1080 IDH1 knockdown cell toxicity (counter line) | Potency, µM (titrated, usually from 46.1 µM), inactives show at the top dose activity, negative = toxicity, usual class: cytotoxic | 2% of 360,000 active | AID 686971 | HT-1080 IDH1 knockdown viability, ATP luminescence, 48 h;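 note: potency is the fitted concentration of half-maximal effect; 0% = DMSO wells and -100% = cell-free medium wells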
#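 Using the IDH1-knockdown HT-1080 line run in the same batch and compound series as the NT line, viability after 48 h at 37 °C was determined by CellTiter-Glo luminescence and expressed as % activity.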
# DT40 TDP1 CPT = growth inhibition of DT40 Tdp1-/-;hTDP1 cells with camptothecin (screen for TDP1 inhibitors) | chicken DT40 Tdp1-/-;hTDP1 cells + 20 nM CPT, ATP luminescence, 48 h | Potency, µM (titrated, usually from 46.2 µM), for the others: at the top dose activity change, negative = growth inhibition, usual class: inhibitors | 12% of 420,000 active | AID 686979; note: potency is the fitted concentration of half-maximal effect; nearly all actives have a fitted effect of over 55% in size
#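 Cell growth measured by CellTiter-Glo luminescence after a minimum 48 h, 37 C compound exposure with 20 nM CPT in Tdp1-knockout DT40 cells stably expressing hTDP1, seeded 400/well; qHTS titration format.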
# TDP1 cell noCPT = qHTS for Inhibitors of human tyrosyl-DNA phosphodiesterase 1 (TDP1): qHTS in cells in absence of CPT; Potency, µM (series often up to 46.2 µM), for the others: at the top dose activity change, negative = growth inhibition, actives largely listed as inhibitors; AID 686978, 2013; 15% of 420,000 active; DT40 Tdp1-/- hTDP1 cells, no CPT, ATP luminescence, 48 h; note: potency is the fitted concentration of half-maximal effect; nearly all actives have a fitted effect of over 55% in size
#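 Camptothecin absent (DMSO only). Human TDP1-complemented DT40 knockout cells, 400 cells/well, 37 °C for minimum 48 hr; ATP measured via CellTiter-Glo, 30 min dark incubation, luminescence.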
# HT1080-NT tox = kills 2HG-producing HT-1080-NT fibrosarcoma cells | HT-1080-NT fibrosarcoma viability, CellTiter-Glo ATP luminescence, 48 h | Potency, µM (highest dose often 46.1 µM), for the others: at the top dose activity, negative = less viability, actives largely listed as cytotoxic | 1.6% of 360,000 active | AID 686970;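 note: NT is the 2HG producing partner of a matched IDH1 knockdown line; potency is the fitted concentration of half-maximal effect; 0% = DMSO-treated cells and -100% = media-only wells without cells; nearly all actives have a fitted effect of over 55% in size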
#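 Read-out is CellTiter-Glo luminescence after 10 minutes at room temperature, following 48 hours' compound treatment of HT-1080-NT cells (750 cells/well, RPMI, 5% FBS, 37 degrees C).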
# IL1B secr inh = inflammasome signaling inhibition, IL-1 beta readout; 4.7% of 360,000 active; AID 743279; THP-1 LPS/ATP IL-1B secretion, AlphaLISA, 16 h; hits give low values; activity change, % at 57.5 µM; in the data active = activity change below about -50%; inconclusive = mostly about -30% to -49%
#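 THP-1 cells pretreated 1 hr with compounds (up to 57.5 uM final), then stimulated with LPS (250 ng/mL final) plus ATP (1.25 mM final); secreted IL-1B measured by AlphaLISA after 16 hr, decreased signal indicating inhibition.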
# The depositor's hits bear a star; i = inactive; ? = inconclusive; nt = not tested or not shown. Unless noted, calls come from the whole dose curve; as a rule, active = well fitted curve in the direction sought with a large enough effect; inconclusive = small, poorly fitted or top-dose-only effect, or another doubt; inactive = no such curve, though single readings can be large; an effect the other way counts as inactive or inconclusive. Unless noted, % is set by controls: 0 for no effect and ±100 for the full control effect.
SMILES,HT1080 IDH1KD tx,DT40 TDP1 CPT,TDP1 cell noCPT,HT1080-NT tox,IL1B secr inh
O=C(CCC(=O)N1CCSc2ccccc21)NCc1cccc(Cl)c1,3.1%,?,?,-1.4%,9.4
CC(=O)Nc1cc(-c2cccc(F)c2)cn2c(-c3ccc(F)c(Cl)c3)cnc12,?,?,?,?,-2.3
Cc1cc(=O)[nH]c(SCC(=O)Nc2cc(S(=O)(=O)N(C)C)ccc2Cl)n1,1.7%,-0.6%,-1.0%,5.3%,16.0
O=C(O)c1cc(-c2cccnc2)nc2ccc(Br)cc12,14.2%,?,22.4%,-1.3%,36.5
CC(C(=O)O)n1c(-c2ccn[nH]2)n[nH]c1=S (centres undefined),9.0%,-28.2%,15.5%,-0.3%,-0.1
COc1cc(O)c(C(C)=O)c2c1C=CC(C)(C)O2,0.2%,-10.5%,?,4.1%,31.9
CCc1ccc(CNC(=O)c2c(C)oc3ncn(CC(C)C)c(=O)c23)cc1,nt,?,16.4µM*,nt,nt
O=C(CCN1C(=O)/C(=C/C=C/c2ccccc2)SC1=S)Nc1ccccn1,-20.8%,16.4µM*,?,?,-16.3
CCCC(C)NC(=O)c1ccc(OCc2ccc(Cl)cc2)c(OC)c1 (centres undefined),-24.3%,?,8.2µM*,-1.3%,-9.4
Cc1noc2ncnc(NCc3cccc(Cl)c3)c12,nt,16.4µM*,18.4µM*,nt,nt
Brc1ccccc1CN1CCN(Cc2c[nH]c3ccccc23)CC1,23.1µM*,0.517µM*,1.46µM*,7.31µM*,-103.1*
COc1ccccc1N1CCN(CCCCCCOc2ccc(F)cc2)CC1,4.3%,23.1µM*,20.6µM*,-15.5%,-22.8
CCS(=O)(=O)N1CCN(Cc2c[nH]c3ccccc23)CC1,7.1%,?,-29.2%,3.2%,29.5
COc1cc2c(cc1OC)C(CNC(=O)C=Cc1cc(OC)c(OC)c(OC)c1)C2 (centres undefined),0.8%,?,18.4µM*,-7.0%,-13.4
COC(=O)c1ccc(NC(=O)c2nc(S(=O)(=O)Cc3ccccc3F)ncc2Cl)cc1,nt,0.708µM*,0.891µM*,nt,nt
CC1CCN(C(=O)c2ccc3c(Cl)c4c(nc3c2)CCCC4)CC1,0.9%,-11.5%,?,8.7%,-5.0
COc1ccc(-n2nc([N+](=O)[O-])c(=NCCC3=CCCCC3)n2O)cc1,-11.9%,20.6µM*,?,-14.0%,-55.4*
CC1CCCC(C)N1C(=O)COC(=O)c1ccc2c(c1)OCO2 (centres undefined),-0.5%,-0.7%,29.1µM*,-6.1%,12.8
CNc1nc(Cl)c(SC)c(NCc2ccc(F)cc2)n1,-2.3%,?,?,-3.2%,0.0
COc1ccc(-c2cc(=O)oc3c(C)c(O)ccc23)cc1,3.5%,7.31µM*,3.26µM*,-4.5%,24.2
COc1cc2c(cc1OC)CN(C(=O)/C=C/c1cc(OC)c(OC)c(OC)c1)CC2,-5.8%,?,9.2µM*,-6.8%,-11.7
CCOc1ccc(C(c2c(NC(=O)c3ccccc3)sc(C)c2C)N2CCN(CCO)CC2)cc1 (centres undefined),?,20.6µM*,18.4µM*,?,-66.8*
COc1ccc(N2CCN(C(=O)[C@H](C)N3C(=O)C4CC=CCC4C3=O)CC2)cc1 (some centres undefined),-3.8%,-8.4%,-5.8%,-5.0%,-2.2
COC(=O)c1cc2oc3ccccc3c2n1Cc1nc(-c2ccc(OC)cc2)oc1C,nt,?,-10.6%,nt,nt
Cc1sc2ncnc(N3CCC(C(=O)N(C)CC(=O)Nc4ccccc4Cl)CC3)c2c1C,-20.5%,16.4µM*,23.1µM*,-6.6%,0.0
O=C(Oc1ccccc1/C=C\C(=O)c1cc2ccccc2o1)c1cccc(F)c1,-28.5%,5.17µM*,20.6µM*,?,-68.0*
CCNc1ncc2ncc(=O)n(C3CC3)c2n1,nt,?,-7.7%,nt,nt
O=C(CCC1N=C2c3ccccc3N=C(SCc3cccc(F)c3)N2C1=O)NCCc1ccccc1 (centres undefined),nt,20.6µM*,?,nt,nt
O=C(CSc1nc2nn(-c3ccccc3)c(=O)c-2c2n1CCCCC2)Nc1cccc(F)c1,-10.5%,?,?,-16.0%,?

# Screens (PubChem)
